Laboratory results from article PMC4552634, “A New Set of Chemical Starting Points with Plasmodium falciparum Transmission-Blocking Potential for Antimalarial Drug Discovery” (PLoS ONE, 2015).
Where two headings read alike, the source gives them in different places. Among all 13,000 compounds or so, about 3,200 (25%) showed an effect of 50% or more. The list shows a part of the results.

Test system: P. falciparum stage V gametocytes
Design: BacTiter-Glo ATP luminescence viability of purified stage V gametocytes in 384-well plates, per cent inhibition versus DMSO
Details: 48 h, 5 µM, inhibitor

Row | SMILES | % Inhibition | % Inhibition (% Inhibition)
1 | O=C(Nc1ccc(Cl)cc1)N[C@H]1CCN(Cc2ccc(OCCCN3CCCCC3)cc2)C1 [TCMDC-141787] | 90.53% | –
2 | O=S(=O)(c1cc(Cl)ccc1Cl)N1CCCCC(c2ccc(C(F)(F)F)cc2)=N1 [TCMDC-134538] | -6.074% | –
3 | N#Cc1ccc(-c2ccc(C(=O)NCCCCN3CCC(c4ccncc4)CC3)cc2)cc1 [TCMDC-135811] | -0.7108% | –
4 | CN(C)CCOc1cc(NC(=O)Nc2ccc(-c3ccccc3)cc2)ccc1I [TCMDC-139150] | -45.78% | –
5 | CC(C)C(=O)NC(Nc1ccc([N+](=O)[O-])cc1)C(Cl)(Cl)Cl (stereo not drawn) [TCMDC-125799] | 71.39% | –
6 | O=C(Nc1ccccc1F)N(CCCn1ccnc1)Cc1csc(-c2ccc(CNCc3ccccc3)cc2)n1 [TCMDC-141643] | 22.98% | –
7 | CC(C)N(C(=O)CSc1nc2cc(Cl)ccc2c(=O)n1Cc1ccccc1)C(C)C [TCMDC-123612] | 6.529% | –
8 | COc1cc(-c2nc3ccc(N4CCN(C)CC4)cc3[nH]2)cc(OC)c1OC [TCMDC-124585] | -16.2% | –
9 | O=C(Nc1ccc(-c2cccc(-c3nc4ccc(F)cc4[nH]3)c2)cc1)c1ccncc1 [TCMDC-136957] | -5.175% | –
10 | O=C(/C=C/c1ccc(C(F)(F)F)cc1)NC1CCC(CN2CCC(c3c[nH]c4ccccc34)CC2)CC1 (stereo not shown) [TCMDC-139768] | – | 87.3%
11 | Cc1ccc(Cc2c(C)nc3nc(N)nc(N)c3c2C)cc1 [TCMDC-137657] | -7.172% | –
12 | Cc1nc(-c2ccc(-c3ccc(C(=O)Nc4ccc5c(c4)C4(CCNCC4)CO5)cc3)c(C)c2)no1 [TCMDC-138993] | 45.43% | –
13 | Cc1cc(NS(=O)(=O)c2cccc(C(C)N3CCC(N4CCCC4)CC3)c2)ccc1C(C)C (stereo not shown) [TCMDC-133708] | 8.518% | –
14 | Cn1c(=N)cc(-c2cccc(I)c2)c2c(=O)[nH]c(N)nc21 [TCMDC-137835] | 7.838% | –
15 | CC(C)CCN1CCC(Oc2ccc(NC(=O)c3ccc(F)cc3)cc2Cl)CC1 [TCMDC-133978] | 33.54% | –
16 | COc1ccc2ncc(F)c(CCN3CC(O)C(CNCc4ccc5c(n4)NC(=O)CS5)C3)c2c1 (stereo not shown) [TCMDC-136187] | 16.49% | –
17 | O=S(=O)(Nc1cccc(CCN2CCC(N3CCCCC3)CC2)c1)c1ccc(Cl)cc1 [TCMDC-134065] | 22.65% | –
18 | Cc1nn(CC(O)Cn2c3ccc(Br)cc3c3cc(Br)ccc32)c(C)c1Br (stereo not drawn) [TCMDC-124164] | 72.64% | –
19 | CCCCCc1ccc(N2C(N)=NC(N)=NC2(C)C)cc1 [TCMDC-137709] | 8.731% | –
20 | c1ccc(Oc2ccc(Nc3ccnc4cc(-c5csc(CN6CCCCC6)n5)ccc34)cc2)nc1 [TCMDC-138428] | -35.56% | –
21 | FC(F)(F)c1cccc(-c2cc(NCCCn3ccnc3)nc(-c3ccncc3)n2)c1 [TCMDC-125414] | 56.64% | –
22 | CCc1ccc(NC(=O)c2ccc(CN3CCCN(Cc4cccc(O)c4)CC3)cc2)cc1 [TCMDC-136439] | -0.6993% | –
23 | CC(C)C(NC(=O)Cc1cccc2ccccc12)C(=O)Nc1cccc(C#N)c1 (stereo not drawn) [TCMDC-125329] | -6.888% | –
24 | S=C(NCCCCCN1CCC(c2c[nH]c3ccccc23)CC1)Nc1cccc(I)c1 [TCMDC-139203] | 89.1% | –
25 | Cc1nc2nc(N)nc(N)c2c(C)c1Cc1ccccc1Br [TCMDC-137242] | -1.627% | –
26 | O=C(NC1CCC(CN2CCC(c3c[nH]c4ccccc34)CC2)CC1)c1cc2cccc([N+](=O)[O-])c2[nH]1 (stereo not drawn) [TCMDC-139879] | 95.83% | –

Row | SMILES | % Inhibition | % Inhibition (% Inhibition)
27 | COc1ccc2nccc([C@@H](O)CN3CCC(NCc4ccc5c(n4)NCCC5)CC3)c2c1 [TCMDC-141460] | 44.65% | –
28 | CN(C)CCCOc1ccccc1CN1CC[C@H](NC(=O)c2ccc(Cl)c(Cl)c2)C1 [TCMDC-140310] | -1.9% | –
29 | CC(C)NCc1cccc(-c2ccc(NC(=O)c3ccc(C#N)cc3)cc2)c1 [TCMDC-132669] | -2.892% | –
30 | c1ccc(-n2cncn2)cc1 [TCMDC-124291] | 2.88% | –
31 | Cc1noc(C)c1-c1ccc2c(Nc3ccccc3C(C)(C)C)c(C(=O)NC3CCCC3)cnc2c1.Cl [TCMDC-136365] | -46.26% | –
32 | COc1ccc(-c2nc(NCc3ccccc3)c3cc(OC)c(OC)cc3n2)cc1 [TCMDC-132018] | 17.4% | –
33 | CN(C)CCN(Cc1ccc(-c2ccc(CNCCc3ccccc3)cc2)nc1)C(=O)CCC1CCCC1 [TCMDC-141402] | 63.7% | –
34 | Cc1cc(NC(=O)c2ccco2)ccc1OC1CCN(Cc2ccc(C#N)cc2)CC1 [TCMDC-133956] | 24.43% | –
35 | CC(C)(C)c1ccc(NC(=O)c2cccc(CN3CCN(Cc4cccc(O)c4)CC3)c2)cc1 [TCMDC-136604] | -36.18% | –
36 | CC1(C)NC(N)=NC(=N)N1OCc1ccc2ccccc2c1CON1C(=N)N=C(N)NC1(C)C [TCMDC-131631] | -34.98% | –
37 | O=C(/C=C/c1ccc(C(F)(F)F)cc1)NC1CCC(CN2CCC(c3c[nH]c4ccccc34)CC2)CC1 (stereo not shown) [TCMDC-139758] | – | 96.79%
38 | Clc1cccc(Cl)c1CCNCC1CCN(CC2CCCCC2)CC1 [TCMDC-141346] | -12.07% | –
39 | CC(C)Oc1cc2c(cc1NS(=O)(=O)c1ccc(-c3ccc(Cl)s3)cc1F)CCN(C)CC2 [TCMDC-141582] | 18.13% | –
40 | Cc1cc(N[C@@H](Cc2ccccc2)C(=O)NC2CCCC2)nc(NCCc2cccs2)n1 [TCMDC-134811] | 53.29% | –
41 | CC(C)c1cn2c3c(cc(C(=O)N[C@@H](Cc4ccccc4)[C@H](O)CNC4CCCCC4)cc13)N(C)S(=O)(=O)CC2 [TCMDC-135533] | 94.75% | –
42 | CC1(C)N=C(N)N=C(N)N1c1ccc(I)cc1 [TCMDC-124271] | 5.763% | –
43 | Cc1noc(C)c1-c1cccc(CNCc2cccc(-c3csc(-c4nc5ccccc5[nH]4)c3)c2)c1 [TCMDC-133047] | -19.47% | –
44 | CCOC(=O)CCCCOc1c(OC)cc(Cc2cnc(N)nc2N)cc1OC [TCMDC-137291] | 2.332% | –
45 | CN(C)CCOc1ccc2c(c1)OC(C)(C)C=C2c1cccc2ccccc12 [TCMDC-131402] | -10.44% | –
46 | CCCCCN1CCC(NC(=O)c2ccc(C(=O)Nc3ccc(C(C)C)cc3)cc2)CC1 [TCMDC-136751] | 8.673% | –
47 | CCN1CCN(Cc2ccc(-c3ccc(NS(=O)(=O)c4cccc5cccnc45)cc3)cc2)CC1 [TCMDC-136479] | -5.672% | –
48 | Cc1cnc(C(=O)Nc2ccc3c(c2)CCCN(Cc2c[nH]c4cnccc24)C3)cn1 [TCMDC-134846] | 9.147% | –
49 | O=S(=O)(c1ccc(OCc2ccc(Cl)cc2)cc1)c1cc2c(cc1OCc1ccccc1)CCN(C1CCC1)CC2 [TCMDC-135998] | 60.24% | –
50 | COCCNCc1ccc(-c2cccc(CN(C(=O)CCC3CCCC3)C3CCN(Cc4ccccc4)CC3)c2)cc1 [TCMDC-140552] | 102.7% | –
51 | COc1cccc(Cc2cnc3nc(N)nc(N)c3c2C)c1 [TCMDC-138060] | -3.76% | –
52 | O=C(/C=C/c1ccc(Cl)c(Cl)c1)NCCCCCN1CCN(C(=O)Nc2ccc(Cl)c(C(F)(F)F)c2)CC1 [TCMDC-135735] | -27.61% | –
